PubChem BioAssay AID411 (National Center for Advancing Translational Sciences (NCATS), 2006)
Screen size: about 72,000 compounds; about 1,600 (2.2%) were called active. A call without a number means that no potency is given here. This excerpt belongs to a sample that is enriched for actives. Values without a mark were called inactive. Calls follow the shape of the dose curve; as a rule, active = well fitted inhibition curve with a large enough effect; inconclusive = small, poorly fitted or top-dose-only effect; inactive = flat fitted curve, though single readings scatter.

The molecules below were run against Luciferin 4-monooxygenase (Photinus pyralis) (UniProt P08659) (assay: qHTS Assay for Inhibitors of Firefly Luciferase). Settings: purified firefly luciferase, luminescence, 8 min; series mostly up to 57.1 µM.
Protocol: To aid in the interpretation of high-throughput screening (HTS) results derived from luciferase-based assays, we used quantitative HTS, an approach that defines the concentration-response behavior of each library sample, to profile the ATP-dependent luciferase from Photinus pyralis against more than 72 000 samples. Luciferase (PKLight, Cambrex Corporation) was assayed for its ability to generate light using ATP and luciferin as substrates. The ATP concentration in the assay (10 uM) was within the linear range of enzyme activity for the assay conditions used. See following reference for further details: [1] Auld DS, Southall NT, Jadhav A, Johnson RL, Diller DJ, Simeonov A, Austin CP, Inglese J. Characterization of chemical libraries for luciferase inhibitory activity. J Med Chem. 2008 Apr 24;51(8):2372-86. Auld DS, Zhang YQ, Southall NT, Rai G, Landsman M, Maclure J, Langevin D, Thomas CJ, Austin CP, Inglese J. A Basis for Reduced Chemical Library Inhibition of Firefly Luciferase Obtained from Directed Evolution. J. Med. Chem., 2009, 52 (5), pp 1450#1458 [3] Auld DS, Thorne N, Nguyen DT, Inglese J. A specific mechanism for nonspecific activation in reporter-gene assays. ACS Chem Biol. 2008 Aug 15;3(8):463-70. Auld DS, Thorne N, Maguire WF, Inglese J. Mechanism of PTC124 activity in cell-based luciferase assays of nonsense codon suppression. Proc Natl Acad Sci U S A. 2009 Mar 3;106(9):3585-90. Inglese J, Auld DS, Jadhav A, Johnson RL, Simeonov A, Yasgar A, Zheng W, Austin CP. Quantitative high-throughput screening: a titration-based approach that efficiently identifies biological activities in large chemical libraries. Proc Natl Acad Sci U S A. 2006 Aug 1;103(31):11473-8.
Four uL of substrate mix (final concentration, 50 mM imidazole pH 7.2, 50 mM KCl, 7 mM MgCl2, 10 uM ATP, 0.01% Tween 20, 0.05% BSA) was dispensed into white 1536 well plates. Twenty-three nL of compound was delivered by a pin tool and 2 uL of luciferase detector mix (PKLight, Cambrex) was added. Following 8-minute incubation at ambient temperature, luminescence was measured by a ViewLux (Perkin Elmer) at 5 seconds exposure/plate.
Also: nearly all actives have a fitted effect of over 40% in size.
Potency is read from the fitted curve at half-maximal effect.

Chain of Luciferin 4-monooxygenase (Photinus pyralis) (P08659 whole entry, looked up): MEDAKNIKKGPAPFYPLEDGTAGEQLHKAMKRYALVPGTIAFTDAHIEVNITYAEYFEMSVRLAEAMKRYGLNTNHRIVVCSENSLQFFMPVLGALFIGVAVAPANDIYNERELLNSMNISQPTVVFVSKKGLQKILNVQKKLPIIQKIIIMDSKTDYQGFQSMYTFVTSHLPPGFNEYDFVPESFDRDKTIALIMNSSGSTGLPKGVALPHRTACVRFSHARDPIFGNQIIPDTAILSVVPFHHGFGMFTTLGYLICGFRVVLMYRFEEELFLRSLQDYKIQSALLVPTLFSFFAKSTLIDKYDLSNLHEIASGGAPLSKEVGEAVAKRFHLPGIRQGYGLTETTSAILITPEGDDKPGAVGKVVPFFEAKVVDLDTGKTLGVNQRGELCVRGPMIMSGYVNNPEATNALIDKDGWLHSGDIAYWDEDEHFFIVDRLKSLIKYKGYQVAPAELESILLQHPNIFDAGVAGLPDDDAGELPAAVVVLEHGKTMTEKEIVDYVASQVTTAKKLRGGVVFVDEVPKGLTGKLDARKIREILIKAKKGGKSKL

Row | SMILES | Potency | activity change, negative = inhibition
1 | Cc1cccc(NC(=O)COc2ccc(Br)cc2C)n1 | 10 µM (active) | –
2 | COc1cccc(-c2nc(S(=O)(=O)c3ccccc3)c(N3CCOCC3)o2)c1 | inactive | –
3 | O=C(CCCOc1ccccc1)Nc1cccc(C(=O)O)c1 | inactive | –
4 | c1ccc(-c2[nH]ncc2-c2nc3ccccc3[nH]2)cc1 | inactive | –
5 | COc1ccccc1CNc1ccnc(-c2c(C)noc2C)n1 | – | -0.167% [at 2.29 µM]
6 | CN(C)/C=C1/C(=O)Nc2ccccc21 | inactive | –
7 | COc1ccc2[nH]c3cc4c(=O)c5cc(OC)ccc5[nH]c4cc3c(=O)c2c1 | – | -0.432% [at 11.4 µM]
8 | Cc1occc1C(=O)N1CCCc2ccccc21 | inactive | –
9 | CC(C)C(=O)Nc1cccc(C(=O)Nc2ccc3c(c2)OCO3)c1 | 15.8 µM (active) | –
10 | COC(=O)c1cc(NC2c3ccccc3C(=O)N2c2ccc(Cl)cn2)cc(C(=O)OC)c1 (stereo unspecified) | 7.94 µM (active) | –
11 | Cn1c(=O)n(C)c2cc(C(=O)Nc3ccc4c(c3)OCO4)ccc21 | inactive | –
12 | c1ccc(-n2ncc3c2ncn2c(C4CCCCC4)nnc32)cc1 | inactive | –
13 | C[C@H](CCC(=O)NCC(=O)O)[C@H]1CC[C@H]2[C@H]3[C@@H](C[C@@H](O)[C@]12C)[C@]1(C)CC[C@H](O)C[C@@H]1C[C@@H]3O | inactive | –
14 | CCN(CC)C(=O)CSc1nnc(-c2cccc(OC)c2)o1 | inactive | –
15 | Cc1ccc(-c2noc(-c3ccccc3C(=O)NCC3CCCO3)n2)cc1 (stereo unspecified) | 12.6 µM (active) | –
16 | Cc1nn2c3ccccc3nc2n(C)c1=O | inactive | –
17 | CC(C)=CCC/C(C)=C/CO/N=C1/C[C@@H](O)[C@@H](O)[C@@H]2[C@@H]3C(=O)N(C(C)(C)C)C(=O)[C@H]3CC[C@H]12 | – | 0.109% [at 11.4 µM]
18 | Nc1ncc(-c2cc3ccccc3oc2=O)s1 | 12.6 µM (active) | –
19 | Cc1ccc(F)cc1NC(=O)c1ccc2c(c1)OCO2 | inactive | –
20 | COc1ccc(CCNC(=O)c2ccco2)cc1 | inactive | –
21 | CCOC(=O)c1cc2sccc2n1Cc1ccc(C#N)cc1 | inactive | –
22 | COc1ccc(C(=O)Cn2nnc(-c3ccc(N4CCOCC4)cc3)n2)cc1OC | 10 µM (active) | –

Row | SMILES | Potency | activity change, negative = inhibition
23 | Cc1ccsc1C(=O)OCC(=O)c1cc2ccccc2o1 | inactive | –
24 | Cc1onc(-c2ccccc2)c1C(=O)N1CCOCC1 | inactive | –
25 | Cc1ccc2cc3cc(C(=O)N4CCCCCC4)oc3nc2c1 | 7.94 µM (active) | –
26 | Cc1ccc(C(=O)NCC2CCCO2)o1 (stereo unspecified) | inactive | –
27 | CCOC(=O)c1sc(NC(=O)c2cc(S(=O)(=O)N3CCOCC3)ccc2C)nc1C | inactive | –
28 | CN1C(=O)c2ccccc2C(C(=O)NCCCN2CCCC2)C1c1c[nH]c2ccccc12 (stereo unspecified) | inactive | –
29 | CSc1nnc2c(n1)OC(c1cn(C)c3ccccc13)N(C(C)=O)c1ccccc1-2 (stereo unspecified) | inactive | –
30 | COC(=O)c1sc(NC(=O)c2ccc(OC)cc2OC)nc1C | 0.0794 µM (active) | –
31 | Cc1nc2ccccc2c2oc(C(=O)NCC3CCCO3)cc12 (stereo unspecified) | inactive | –
32 | CCOc1ccc(-c2nnn(CC(=O)N3CCN(c4ccc(OC)cc4)CC3)n2)cc1OCC | inactive | –
33 | Clc1ccc(Nc2nc(-c3cccs3)cs2)nc1 | inactive | –
34 | Cc1cccc(-n2ncc3c(N4CCc5ccccc54)ncnc32)c1 | inactive | –
35 | C=CCn1c(SCc2nnc(-c3ccccc3)o2)nnc1C(O)c1ccccc1 (stereo unspecified) | inactive | –
36 | C=CCSc1nc2ccccc2[nH]1 | inactive | –
37 | Cc1nnc(SCc2ccc(C(=O)c3ccc(Cl)cc3)o2)n1-c1ccccc1 | 12.6 µM (active) | –
38 | CCOC(=O)C1CCN(C(c2cc3cc(C)cc(C)c3[nH]c2=O)c2nnnn2C2CCCCC2)CC1 (stereo unspecified) | inactive | –
39 | Oc1ccc(-c2csc(Nc3cccnc3)n2)cc1 | inactive | –
40 | CC(=O)Cc1nsc(NC(=O)c2csc3c2CCCC3)n1 | inactive | –
41 | Cc1cc(C(=O)COC(=O)CCCN2C(=O)c3ccccc3C2=O)c(C)n1C | inactive | –
42 | CC(=O)OCC(=O)[C@@]1(O)CC[C@@H]2[C@H]3CCC4=CC(=O)C=C[C@]4(C)[C@]3(F)[C@@H](O)C[C@@]21C | inactive | –
43 | Cc1c(O)c(Br)c(C)c(O)c1Br (tested in a mixture with another compound) | – | -10.4% [at 11.4 µM]
44 | CCOc1nc(-c2ccc(OC)cc2)ccc1-c1noc(-c2cc(OC)c(OC)c(OC)c2)n1 | inactive | –

Row | SMILES | Potency | activity change, negative = inhibition
45 | COc1ccc(-c2noc(-c3cccc(OC)c3OC)n2)cc1OC | 6.31 µM (active) | –
46 | COC(=O)c1ccc(NC(=O)c2ccco2)cc1 | 20 µM (active) | –
47 | Cc1cc(=O)n2c3c(cccc13)CCC2 | inactive | –
48 | O=C(NCc1cccnc1)c1cn(-c2ccccc2)nc1-c1cccs1 | 10 µM (active) | –
49 | C/C(=C\C(=O)c1cccnc1)Nc1ccc(C)c(C)c1 | 12.6 µM (active) | –
50 | Cc1ccc(C(=O)Nc2ccc3c(c2)OCO3)cc1S(=O)(=O)N1CCCCC1 | inactive | –
51 | Nc1nc(SCCOc2ccccc2)n[nH]1 | inactive | –
52 | COc1ccc(N2CCN(C(=O)CSc3nc4cc(OC)c(OC)cc4cc3C#N)CC2)cc1 | inactive | –
53 | CCCCC[C@H](O)CCCC(=O)O | inactive | –
54 | COC(=O)c1ccc2c(=O)n(CC3CCCO3)c(=S)[nH]c2c1 (stereo unspecified) | inactive | –
55 | CCc1ccc(-c2nnn(Cc3nn[nH]n3)n2)cc1 | inactive | –
56 | O=C(NCc1cn2ccsc2n1)Nc1cccc(Cl)c1 | inactive | –
57 | O=S(=O)(O)c1nc2ccccc2n1Cc1ccc(Cl)cc1Cl | inactive | –
58 | CCOc1cc(C)c(Cl)cc1S(=O)(=O)n1nnc2ccccc21 | inactive | –
59 | O=C1C=C(NCCNc2c(F)c(F)c(CO)c(F)c2F)CCC1 | inactive | –
60 | CCOC(=O)N1CCC(NC(=O)c2ccc3nc(N4CCOCC4)sc3c2)CC1 | inactive | –
61 | CN1CCN(S(=O)(=O)c2ccc(NC(=O)C3CCCO3)cc2)CC1 (stereo unspecified) | inactive | –
62 | CC[C@H](c1ccccc1)c1cc(C(C)(C)C)cc(C(C)(C)C)c1O | – | 2.75% [at 11.4 µM]
63 | Cc1cc(Cl)c(S(=O)(=O)NCC2CCCO2)cc1OCC(N)=O (stereo unspecified) | inactive | –
64 | CCc1cc2c(=O)c(-c3ccon3)c(N)oc2cc1OC | 3.98 µM (active) | –
65 | Cc1nn(-c2ccccc2)c2sc(C(=O)N(Cc3ccco3)C(C)C(=O)NC(C)(C)C)cc12 (stereo unspecified) | inactive | –
66 | COC(=O)[C@@H]1CC[C@H](C)[C@@H](c2ccc(C)cc2)N1C(=O)c1ccc(/C=N\OC[C@@H](O)COCc2ccco2)cc1 | – | -0.535% [at 11.4 µM]

Row | SMILES | Potency | activity change, negative = inhibition
67 | O=c1c(-c2ccc(F)c(F)c2)nc2cncnc2n1-c1ccccc1 | – | 1.37% [at 11.4 µM]
68 | COc1ccc(N2CCN(C(=O)CSc3ncnc4c3cnn4-c3ccc(OC)cc3)CC2)cc1 | inactive | –
69 | CCCC(=O)Nc1ccc2c(c1)nc1n2CCSC1 | inactive | –
70 | CCOc1ccc(N(CC(=O)NCc2ccc(OC)cc2)S(=O)(=O)c2c(C)noc2C)cc1 | inactive | –
71 | CC(C)(C)c1ccc(C(=O)CSc2ncn[nH]2)cc1 | 15.8 µM (active) | –
72 | Cn1c(-c2ccc(C(=O)c3ccccc3)s2)nc2ccccc21 | 2.51 µM (active) | –
73 | CC(C)CNC(=O)c1cc(-c2ccc(Br)cc2)on1 | inactive | –
74 | COc1cc(OC)c(C(=O)Nc2ccc(N(C)C)cc2)cc1OC | 15.8 µM (active) | –
75 | O=C1CC2(CCCCC2)Oc2ccc(OCC(=O)N3CCOCC3)cc21 | inactive | –
76 | CC(=O)c1c(C)[nH]c(C(=O)NCCCN2CCCC2)c1C | inactive | –
77 | Cn1c2c(c(=O)n(C)c1=O)CN(Cc1ccco1)CN2 | inactive | –
78 | COc1cccc(-c2nc3n(n2)C(c2ccccc2Cl)C(C(N)=O)=C(C)N3)c1 (stereo unspecified) | inactive | –
79 | CC(=O)c1cccc(NC(=O)c2ccncc2)c1 | inactive | –
80 | C/C(=C\c1ccco1)C1Nc2cccc3cccc(c23)N1 | inactive | –
81 | COc1cc(OC)c(C(=O)NC2CCCCCC2)cc1OC | inactive | –
82 | CCCCn1c(CN2CCN(CCO)CC2)nc2ccccc21 | inactive | –
83 | Cc1c(NC(=O)Nc2ccccc2Cl)sc(=S)n1C | inactive | –
84 | CCOC(=O)c1cc(-c2nnc(-c3cc(OC)c(OC)c(OC)c3)o2)c(C)nc1C | inactive | –
85 | Fc1cc(F)c2nc(N3CCOCC3)sc2c1 | inactive | –
86 | O=C(NCCc1ccc2c(c1)OCCO2)c1cc2ccccc2o1 | inactive | –
87 | COc1cc2c(cc1OC)C(c1ccncc1)CC(=O)N2 (stereo unspecified) | inactive | –
88 | CCCCN(CCCC)CCC(O)c1cc2c(Cl)cc(Cl)cc2c2cc(C(F)(F)F)ccc12 (stereo unspecified) | – | -2.13% [at 25.5 µM]

Row | SMILES | Potency | activity change, negative = inhibition
89 | CC(=O)N1CCC2(CCCN(Cc3ccccc3)C2)CC1 | – | -1.06% [at 11.4 µM]
90 | O=C1C(C=NCC2CCCO2)=C(O)c2ccccc21 (stereo unspecified) | 15.8 µM (active) | –
91 | Cc1cc(C)n2nc(C(=O)Oc3ccc4c(c3)OCO4)nc2n1 | inactive | –
92 | Cn1c(CNC(=O)C(C)(C)C)nc2ccccc21 | inactive | –
93 | CCc1ccccc1NC1c2ccccc2C(=O)N1c1cccnc1 (stereo unspecified) | inactive | –
94 | O=C1c2cccnc2C(Nc2ccc(S(=O)(=O)N3CCCCCC3)cc2)N1Cc1ccccc1 (stereo unspecified) | inactive | –
95 | Cc1nc2cc(S(=O)(=O)C(F)(F)F)ccc2s1 | inactive | –
96 | O=C(Nc1ccncc1)c1cc2ccccc2o1 | 20 µM (active) | –
97 | Cn1c(=O)c2c(n(Cc3ccccc3)c1=O)NC(=O)C2CC(=O)N1CCc2ccccc2C1 (stereo unspecified) | inactive | –
98 | Cc1nnc(SCC(=O)NCCOc2ccc(Cl)cc2)n1-c1ccccc1 | inactive | –
99 | COc1ccc(-c2nn(-c3ccccc3)cc2C(=O)Nc2nc(CC(C)=O)ns2)cc1 | inactive | –
100 | CCN(C(=O)CSc1ncn[nH]1)c1cccc2ccccc12 | inactive | –
101 | CCOc1ccc2nc(N3CCCN(C(=O)Nc4ccccc4C)CC3)c(C#N)cc2c1 | inactive | –
102 | COC(=O)c1cn(-c2ccccc2)nc1-c1cccnc1 | inactive | –
103 | CC(C)c1ccc(-c2nn[nH]n2)cc1 | 15.8 µM (active) | –
104 | C#CC(C)(C)NC(=O)CSc1nc2c(c(=O)n(C)c(=O)n2C)n1CCCC | inactive | –
105 | O=C(c1cn(-c2ccccc2)nc1-c1cccnc1)N1CCCCC1 | inactive | –
106 | Cc1ccsc1C(=O)OCC(=O)c1cc(C)n(CC2CCCO2)c1C (stereo unspecified) | 1 µM (active) | –
